Drawing on PubChem BioAssay (EPA / NIEHS), this text covers outcome for 31 compounds.

The structures appear in SMILES notation. Inconclusive results are not listed. Active and inactive are the calls of the source. Rule for the calls: active = hit-call score of the fitted dose curve at least 0.9, where 1 is the maximum; inconclusive = response in the unintended direction; inactive = score below 0.9.

A short description of the assay: CLD_ACTIN_48hr: CellzDirect (CLD) Gene Expression Assay for Baseline Control (Actin) at 48 hours (AID 2283702). As to the method:
CLD_48hr is a cell-based, multiplexed-readout assay that uses hepatocyte, a human liver primary cell, with measurements taken at 48 hours after chemical dosing in a 96-well plate.CLD_ACTIN_48hr is one of 16 assay component(s) measured or calculated from the CLD_48hr assay. It is designed to make measurements of mRNA induction, a form of inducible reporter, as detected with chemiluminescence signals by Quantitative Nuclease Protection Assay (qNPA) technology.Data from the assay component CLD_ACTIN_48hr was analyzed at the endpoint, CLD_ACTIN_48hr, in the positive analysis fitting direction relative to DMSO as the negative control and baseline of activity. Using a type of inducible reporter, gain-of-signal activity can be used to understand changes in the reporter gene as they relate to the gene ACTA1. Furthermore, this assay endpoint can be referred to as a secondary readout, because this assay has produced multiple assay endpoints where this one serves a background control function. To generalize the intended target to other relatable targets, this assay endpoint is annotated to the background measurement intended target family, where subfamily is baseline control.
Human hepatocyte cultures were treated daily for two consecutive days with fresh dosing solutions containing appropriate concentrations of the 320 ToxCast chemicals (chemical identities were blinded to CellzDirect and other ToxCast collaborators), vehicle control (0.2% DMSO), and positive control inducers as summarized in Table 1. Due to the large number of treatment groups and chemicals examined, the ToxCast chemicals were divided into two groups (spanning two independent cultures of hepatocytes from separate donor preparations (Hu778: ToxCast plates 1 and 2; Hu776: ToxCast plates 3 and 4). Each preparation of human hepatocyte cultures was treated with respective vehicle control, medium only control, set of six positive controls/reference chemicals for the five hepatic receptor pathways, and a subset of eight of the ToxCast chemicals (indoxacarb, pyrithiobac-sodium, norflurazon, cyhalofop-butyl, methomyl, thiram, acetochlor, and propiconazole). These replicate data, coupled with internal replicates designed within the blinded ToxCast chemical library, provided additional data to evaluate interindividual differences between hepatocyte preparations and their potential impact on chemical profiles.Cell morphology and integrity were evaluated using phase-contrast microscopy as an indicator of hepatocyte cell health (Tyson & Green, 1987). Cultures for each treatment group (i.e., media, vehicle [0.2% DMSO], positive control inducers [multiple concentrations], and the ToxCast chemicals [multiple concentrations]) were observed and cell morphology was assessed relative to vehicle control cultures at each harvest time point (0, 6, 24, or 48 h). […] Images were evaluated at the conclusion of the study to assess changes in cell integrity and account for the effects of chemical exposure on uncharacteristic changes in concentration-dependent gene expression profiles. The results from these determinations of apparent cytotoxicity were annotated (yes/no) alongside the corresponding qNPA data for reference.At the conclusion of each treatment period, hepatocyte cultures (96-well) were washed with 1 volume of HBSS, lysed by addition of 25 ul ArrayPlate lysis buffer (HTG, Tucson, AZ), and 70 ul/well of Denaturation Oil, denatured by incubation at 95C for 10 min, and frozen at approximately -70C until analysis by nuclease protection assay (qNPA) (Roberts et al., 2007). For qNPA analysis, cell lysates were thawed at 50C for approximately 30 min, qNPA probes were added, and samples were incubated at 95C for 10 min to begin the detection process by denaturing the target RNA, dissociating the duplexes and secondary structure hybridization. At the conclusion of the hybridization period, S1 nuclease reagent was added to each sample to digest all nonprotected nucleotides at 50C for 60-90 min. […]
As to `CCC(C)OC(=O)N1CCCCC1CCO` (stereo unspecified), the compound was classed as inactive.
As for `Cc1nn(C)c(Oc2ccccc2)c1C=NOCc1ccc(C(=O)OC(C)(C)C)cc1`, the result was inactive.
Take `CCNc1nc(N)nc(Cl)n1`: the call was inactive.
Consider `CCC(O)=C1C(=O)CC(C(=O)O)CC1=O` (stereo unspecified), for which the call was inactive.
As to `CCCOC(=O)NCCCN(C)C`, the compound was classed as inactive.
Consider `CCOC(=O)C(C)Oc1ccc(Oc2nc3ccc(Cl)cc3o2)cc1` (stereo unspecified), for which the outcome was inactive.
Turning to `COc1c(Cl)ccc(Cl)c1C(=O)O`, the result was inactive.
Regarding `CCOC(=O)COc1cc(-n2ncc(C(F)(F)F)c(C)c2=O)c(F)cc1Cl`, the compound was called inactive.
Regarding `CSC(=O)c1cccc2nnsc12`, the result was inactive.
Then `CCSC(=O)N(CC(C)C)CC(C)C`, with “inactive”.
Then `CC(C)(c1ccc(O)cc1)c1ccc(O)cc1`, with “inactive”; and `C#CCOC(=O)[C@@H](C)Oc1ccc(Oc2ncc(Cl)cc2F)cc1`, with “inactive”; and `OB(O)O`, with “inactive”.
The result for `N#CSCSc1nc2ccccc2s1` reads “inactive”.
On to `COC(=O)c1ccccc1C(=O)O`, for which the compound was classed as inactive.
The result for `C=CCOC(Cn1ccnc1)c1ccc(Cl)cc1Cl` (stereo unspecified) reads “inactive”; that for `COC(=O)c1ccccc1S(=O)(=O)NC(=O)Nc1nc(OC(F)F)cc(OC(F)F)n1`, “inactive”; that for `CCCOC(=O)c1ccc(C(=O)OCCC)nc1`, “inactive”.
Then `S=C([S-])NCCNC(=S)[S-].[Mn+2]`, with “inactive”.
Turning to `CCCCCOC(=O)COc1cc(N2C(=O)C3=C(CCCC3)C2=O)c(F)cc1Cl`, the call was inactive.
As to `CCOC(=O)C(C)Oc1ccc(Oc2cnc3cc(Cl)ccc3n2)cc1` (stereo unspecified), the compound was called inactive.
The result for `COC(=O)c1ccc(I)cc1S(=O)(=O)NC(=O)Nc1nc(C)nc(OC)n1` reads “inactive”.
Then `CCCCOC(=O)C(C)Oc1ccc(Oc2ccc(C(F)(F)F)cn2)cc1` (stereo unspecified), with “inactive”; and `CC1(C)C(C=C(Cl)Cl)C1C(=O)OCc1cccc(Oc2ccccc2)c1` (stereo unspecified), with “inactive”.
Consider `O=C(O)C1(C(=O)Nc2ccc(Cl)cc2Cl)CC1`, for which the call was inactive.
As for `COCCO`, the result was inactive.
Then `Oc1ccc(C(c2ccc(O)cc2)C(Cl)(Cl)Cl)cc1`, with “inactive”.
Consider `CCCN(CCC)C(=O)SCC`, for which the call was inactive.
The result for `COC(=O)c1ccc(CNS(C)(=O)=O)cc1S(=O)(=O)NC(=O)Nc1nc(OC)cc(OC)n1` reads “inactive”; that for `COC(=O)c1c(Cl)nn(C)c1S(=O)(=O)NC(=O)Nc1nc(OC)cc(OC)n1`, “inactive”.
Then `CCOC(=O)[C@H](C)Oc1ccc(Oc2nc3ccc(Cl)cc3o2)cc1`, with “inactive”.
